From PubChem BioAssay AID1159580 (chemical genetic matrix, 2015)
Values joined by “and” are separate entries in the source; they are usually repeats but may differ in a detail not shown here. Identical values can stand only once. Hit rate of the full screen: of about 5,500 compounds, about 2,000 (36%) were called active. Inconclusive results (about 18%) are left out. Rule as the data show it: active = normalized growth mostly below about 0.91 (no sharp cut-off); inconclusive = no clear call, values can overlap the other calls; inactive = mostly above about 0.92. The list shows a part of the results.

Test: chemical genetic growth profiling, strain panel (AID 1159580);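 also: tested at 20 µM; growth read once vehicle control cultures reached saturation at 30 °C; 1 = growth at the plate median or of vehicle wells; lower values mean less growth of the strain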
Details: S. cerevisiae deletion strains, growth OD

Measured: normalized growth

O=S(=O)(O)CCS
inactive: locus YAL013W, strain DEP1, hits give low values 1.01 | locus YAL021C, strain ccr4, hits give low values 0.983 | locus YAL026C, strain drs2, hits give low values 1 | locus YAL030W, strain snc1, hits give low values 0.993 | locus YBL061C, strain skt5, hits give low values 0.966 | locus YBR009C, strain hhf1, hits give low values 1.01 | locus YBR021W, strain FUR4, hits give low values 1.01 | locus YBR023C, strain chs3, hits give low values 0.989 | locus YBR171W, strain sec66, hits give low values 0.976 | locus YBR229C, strain ROT2, hits give low values 1.01 | locus YBR231C, strain swc5, hits give low values 1.01 | locus YBR279W, strain paf1, hits give low values 0.986 | locus YCL016C, strain dcc1, hits give low values 0.976 | locus YCL029C, strain bik1, hits give low values 0.993 | locus YCL069W, strain vba3, hits give low values 0.979 | locus YCR088W, strain abp1, hits give low values 0.985 | locus YDL005C, strain med2, hits give low values 0.949 | locus YDL035C, strain GPR1, hits give low values 1.02 | locus YDL040C, strain nat1, hits give low values 0.999 | locus YDL074C, strain BRE1, hits give low values 1.05 | locus YDL101C, strain DUN1, hits give low values 1.02 | locus YDL134C, strain PPH21, hits give low values 1.01 | locus YDL185W, strain tfp1, hits give low values 0.985 | locus YDL192W, strain arf1, hits give low values 0.99 | locus YDR001C, strain nth1, hits give low values 0.99 | locus YDR069C, strain doa4, hits give low values 0.992 | locus YDR101C, strain arx1, hits give low values 1.02 | locus YDR137W, strain rgp1, hits give low values 0.984 | locus YDR150W, strain NUM1, hits give low values 1.01 | locus YDR159W, strain sac3, hits give low values 0.977 | locus YDR162C, strain NBP2, hits give low values 1.01 | locus YDR195W, strain ref2 0.988 | locus YDR297W, strain sur2, hits give low values 0.989 | locus YDR318W, strain mcm21, hits give low values 0.991 | locus YDR334W, strain swr1, hits give low values 0.982 | locus YDR335W, strain msn5, hits give low values 0.981 | locus YDR388W, hits give low values 0.978 | locus YDR392W, strain spt3, hits give low values 0.928 | locus YDR502C, strain sam2, hits give low values 0.995 | locus YEL003W, strain gim4, hits give low values 0.998 | locus YEL037C, strain rad23, hits give low values 0.985 | locus YEL061C, strain CIN8 (second series), hits give low values 1.01 | locus YEL061C, strain CIN8, hits give low values 1.01 | locus YER015W, strain faa2, hits give low values 0.998 | locus YER016W, strain bim1, hits give low values 0.945 | locus YER110C, hits give low values 0.987 | locus YER111C, strain swi4, hits give low values 0.981 | locus YER155C, strain BEM2 (second series), hits give low values 1 | locus YER155C, strain BEM2, hits give low values 1.01 | locus YER167W, strain BCK2, hits give low values 0.996 | locus YFR010W, strain ubp6, hits give low values 1.01 | locus YGL078C, strain dbp3, hits give low values 0.976 | locus YGL086W, strain mad1, hits give low values 0.997 | locus YGL167C, strain pmr1, hits give low values 0.985 | locus YGL173C, strain kem1, hits give low values 0.998 | locus YGL227W, strain vid30, hits give low values 0.979 | locus YGL240W, strain doc1, hits give low values 1.01 | locus YGL248W, strain PDE1, hits give low values 1.03 | locus YGL253W, strain hxk2, hits give low values 0.986 | locus YGR135W, strain pre9, hits give low values 0.997 | locus YGR252W, strain gcn5, hits give low values 0.936 | locus YHR013C, strain ard1, hits give low values 0.927 | locus YHR027C, strain rpn1, hits give low values 1.01 | locus YHR030C, strain SLT2, hits give low values 1.01 and 0.989 | locus YHR079C, strain IRE1 (second series), hits give low values 0.989 | locus YHR079C, strain IRE1, hits give low values 0.991 | locus YHR094C, strain hxt1, hits give low values 0.991 | locus YHR129C, strain ARP1, hits give low values 1.01 | locus YHR142W, strain chs7, hits give low values 0.968 | locus YHR200W, strain rpn10, hits give low values 0.999 | locus YIL066C, strain RNR3, hits give low values 1.02 | locus YIL073C, strain SPO22, hits give low values 0.965 | locus YIL125W, strain kgd1, hits give low values 0.981 | locus YIR030C, strain dcg1, hits give low values 0.999 | locus YJL092W, strain hpr5, hits give low values 0.997 | locus YJL095W, strain BCK1 (second series), hits give low values 0.971 | locus YJL095W, strain BCK1, hits give low values 1.03 and 0.974 | locus YJL115W, strain asf1, hits give low values 0.983 | locus YJL129C, strain trk1, hits give low values 0.946 | locus YJL134W, strain LCB3, hits give low values 1.01 | locus YJL154C, strain vps35, hits give low values 0.97 | locus YJL164C, strain tpk1, hits give low values 0.991 | locus YJL166W, strain qcr8, hits give low values 1 | locus YJL168C, strain set2, hits give low values 0.992 | locus YJL187C, strain SWE1 (second series), hits give low values 1.03 | locus YJL187C, strain SWE1, hits give low values 0.986 | locus YJR043C, strain POL32, hits give low values 1.01 | locus YJR066W, strain TOR1, hits give low values 0.961
